Source: PubChem
Only some compounds are listed: those with a hit (about 4.1% of all), similar ones and a draw of the others.
FBA Mtb inh = inhibitors of M. tuberculosis fructose-bisphosphate aldolase | purified M. tuberculosis FBA, fluorescence read-out | inhibition, % at 1 µM | 360,000 compounds, 2.3% hits;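 note: 0% = vehicle and 100% = reference inhibitor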
GDH-TPI counter-1 = counter-screen for M. tuberculosis FBA inhibitors: GDH-TPI coupled enzymes; GDH-TPI coupled enzyme counterscreen, NADH absorbance; inhibition, % at 4.8 µM; 360,000 compounds, 1.2% hits; AID 588335; in the data active = inhibition above about 30%;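 note: 0% = DMSO wells and 100% = wells lacking the enzyme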
Vc quorum ag = quorum light induction in luxS cqsA deficient V. cholerae. V. cholerae BH1578 lux reporter, luminescence, 6 h. activation, % at 18.7 µM. 350,000 compounds, 0.16% hits; in the data active = activation mostly above about 9.7%, no sharp cut-off
Mtb UGM inh = Mtb UDP-galactopyranose mutase inhibition; P9WIQ1; purified UGM, fluorescence polarization probe displacement; 320,000 compounds, 0.06% hits; inhibition, % at 10 µM; in the data active = inhibition above about 10%, passing the limit was not always enough
Target sequence (P9WIQ1 whole entry, looked up): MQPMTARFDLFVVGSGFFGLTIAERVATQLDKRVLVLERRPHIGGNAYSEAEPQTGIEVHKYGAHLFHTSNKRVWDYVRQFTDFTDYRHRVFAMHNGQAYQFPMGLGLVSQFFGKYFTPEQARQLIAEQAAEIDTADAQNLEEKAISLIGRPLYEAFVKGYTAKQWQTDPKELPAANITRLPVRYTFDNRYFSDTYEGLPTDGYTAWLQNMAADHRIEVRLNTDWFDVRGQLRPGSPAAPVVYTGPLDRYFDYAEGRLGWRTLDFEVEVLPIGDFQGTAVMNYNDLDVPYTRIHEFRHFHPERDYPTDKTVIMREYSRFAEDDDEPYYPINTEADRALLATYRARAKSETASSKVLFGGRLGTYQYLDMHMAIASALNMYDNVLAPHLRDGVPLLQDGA
RecA intein inh = blocks M. tuberculosis RecA intein splicing; P9WHJ3; cell-free RecA intein splicing, fluorescence; inhibition, % (test concentration not listed); 290,000 compounds, 0.75% hits; AID 2221; in the data active = inhibition above about 30%;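 note: 0% = vehicle wells and 100% = reference inhibitor control wells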
Rv3671c inh = inhibitors of M. tuberculosis serine protease Rv3671c. P9WHR9. 320,000 compounds, 0.048% hits. inhibition, % at 5.96 µM; in the data active = inhibition above about 38%;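 note: extracellular domain of Rv3671c used as enzyme; 0% = enzyme with DMSO and 100% = no enzyme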
Mtb FBA confirm = Mtb FBA inhibition, confirmed | AID 651616 | 5,600 compounds, 78% hits | purified M. tuberculosis FBA, fluorescence read-out | inhibition, % at 1 µM | shares compounds with FBA Mtb inh;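 note: 0% = vehicle wells and 100% = reference inhibitor wells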
GDH-TPI counter-2 = inhibits GDH-TPI coupling enzymes, flagging Mtb FBA hits. shares compounds with FBA Mtb inh. GDH-TPI coupled enzyme counterscreen, fluorescence. inhibition, % at 1 µM. 5,600 compounds, 81% hits. AID 652141; in the data active = inhibition above about 10%
Starred values were filed as active, the others as inactive; i = inactive; . = not tested or not shown; + = active, no number. Cut-off read from the data, not from the text of the source, unless noted: active = inhibition above about 27%; inactive = the rest.

SMILES | FBA Mtb inh | GDH-TPI counter-1 | Vc quorum ag | Mtb UGM inh | RecA intein inh | Rv3671c inh | Mtb FBA confirm | GDH-TPI counter-2
CCCc1cc(=O)oc2cc(C)cc(OCC(=O)N3C[C@H]4C[C@@H](C3)c3cccc(=O)n3C4)c12 | 42* | 10 | 0 | . | . | . | 167* | 127*
COc1cccc(C(=O)NNC(=O)Cc2ccc(Cl)cc2)c1 | 0 | 4 | 0 | 0 | 0 | -1 | . | .
O=S(=O)(Nc1cccc(-c2cn3cccnc3n2)c1)c1ccccc1 | 75* | 15 | 0 | 0 | -10 | -3 | 66* | 47*
C[C@H](CO)N1C[C@H](C)[C@@H](CN(C)S(=O)(=O)c2cccc(F)c2)Oc2ncc(Br)cc2C1=O | -2 | 5 | 0 | . | . | . | . | .
CCCCn1nc2cc(C(=O)NC3CCc4ccccc43)ccc2c1OCC (stereo unspecified) | 53* | -3 | i | -2 | 6 | 2 | + | +
CC(C)CNC(=S)N(CCN(C)C)Cc1cc2cc3c(cc2[nH]c1=O)OCCO3 | 27* | 15 | 0 | 1 | -3 | -6 | 45* | 39*
CCN(CC)C(=O)C1=C(C)N(CCC2=CCCCC2)C(=O)C(CC(=O)NCCN2CCOCC2)C1 (stereo unspecified) | 3 | 6 | 2 | . | . | . | . | .
CCOc1ccc(CCNS(=O)(=O)c2c(C)nc3sccn3c2=O)cc1OCC | 1 | 16 | 0 | . | . | . | . | .
C/C(=N\Nc1ccccc1)c1cc2ccccc2oc1=O | 65* | 11 | 0 | -1 | -1 | -2 | 6 | -8
Nc1ccccc1N1C(=O)c2cccc3cccc(c23)C1=O | 0 | 4 | -1 | 0 | 0 | -1 | . | .
COc1ccc2sc(-c3ccc(N(C)C)cc3)c(C#Cc3cncn3C)c2c1 | 108* | 11 | 0 | 4 | . | 5 | 127* | 102*
CC(C)(C)n1nnnc1CN(Cc1ccco1)Cc1cc2cc3c(cc2[nH]c1=O)OCO3 | 46* | 21 | 0 | 1 | -2 | -9 | 11 | -4
Nc1ncnc2oc(-c3ccco3)c(-c3ccco3)c12 | 31* | 23 | i | 0 | 0 | -8 | + | 143*
O=C(NCc1ccccn1)c1ccc2c(c1)N(Cc1ccccc1)CCS2 | 94* | 7 | 0 | -1 | 2 | 2 | 3 | 0
Cc1ccc2c(c1)Oc1ccc([N+](=O)[O-])cc1C(=O)N2 | 0 | 6 | 0 | -3 | 0 | 8 | . | .
CCCn1c(-c2cccs2)nc2ccccc21 | 74* | 20 | i | 0 | 0 | 3 | + | 174*
COc1ccc(NC(=O)CNC(=O)c2nn(-c3ccc(OC)cc3OC)c(=O)c3ccccc23)c(OC)c1 | 3 | 2 | 0 | 1 | 4 | 6 | . | .
Cc1cccc2cc(C#N)c(NCCNS(=O)(=O)c3ccc4c(c3)OCCO4)nc12 | 47* | 16 | -3 | 0 | -3 | -12 | 125* | 93*
CCN1C(=O)[C@H]2[C@@H](c3ccc(-c4ccc5c(c4)OCO5)cc3)N3CCC[C@@]3(C(=O)OC)[C@H]2C1=O | 5 | 7 | 0 | 3 | -1 | -8 | . | .
CCOc1c(Br)cc(Br)cc1/C=C1\SC(N)=NC1=O | 1 | 13 | i | 2 | -2 | . | . | .
O=c1oc(Nc2cccc(Cl)c2)nc2ccccc12 | 48* | -6 | 0 | -1 | 0 | 25 | 34* | 18*
O=C(CSc1nncc(=O)[nH]1)Nc1cccc([N+](=O)[O-])c1 | -2 | -3 | -2 | 2 | 3 | -3 | . | .
COc1ccc(NS(=O)(=O)c2cccc(C(=O)NC3CCC(O)CC3)c2)cc1 (stereo unspecified) | -4 | -20 | -1 | -2 | 2 | 1 | . | .
CCC1CCCN1Cn1cnc2c([nH]c3ccccc32)c1=O (stereo unspecified) | 15 | 10 | i | 2 | -2 | 6 | . | .
CCCc1cc(=O)oc2cc(C)cc(OCC(=O)NCCCN3CCOCC3)c12 | 73* | 7 | -1 | 1 | -2 | 1 | 25 | 30*
CCc1nnc(NS(=O)(=O)c2ccc(NC(=O)c3ccccc3O)cc2)s1 | 73* | 6 | i | 5 | -2 | 0 | 35* | 26*
CSCCC(C(=O)N(C)CC(=O)Nc1cccc(F)c1)N1C(=O)c2ccccc2C1=O (stereo unspecified) | 3 | 4 | i | -1 | . | -10 | . | .
